Mtb FBA inh = Mtb FBA enzyme inhibitors, primary screen, biochemical, fluorescence, strain H37Rv; Fructose-bisphosphate aldolase (Mycobacterium tuberculosis (strain ATCC 25618 / H37Rv)), …; purified M. tuberculosis FBA, fluorescence read-out; inhibition, % at 1 µM; 360,000 compounds, 2.3% hits; in the data active = inhibition above about 27%;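 also: 0% = vehicle and 100% = reference inhibitor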
Target sequence (P9WQA3 whole entry, looked up): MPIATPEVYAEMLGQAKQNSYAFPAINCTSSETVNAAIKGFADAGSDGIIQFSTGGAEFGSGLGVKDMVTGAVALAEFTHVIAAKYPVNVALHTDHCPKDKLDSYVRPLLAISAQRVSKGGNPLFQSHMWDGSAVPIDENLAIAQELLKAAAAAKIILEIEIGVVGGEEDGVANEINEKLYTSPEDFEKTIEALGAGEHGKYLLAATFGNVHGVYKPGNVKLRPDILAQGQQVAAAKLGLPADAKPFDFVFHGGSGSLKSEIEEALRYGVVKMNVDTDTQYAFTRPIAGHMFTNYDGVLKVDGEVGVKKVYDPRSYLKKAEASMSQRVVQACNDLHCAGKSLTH
BH1578 lux ind = inducers of Vibrio cholerae quorum light production without autoinducers, primary screen, BH1578 luxS cqsA deficient, single point. V. cholerae BH1578 lux reporter, luminescence, 6 h. activation, % at 18.7 µM. 350,000 compounds, 0.16% hits. AID 588436, 2011; in the data active = activation mostly above about 9.7%, no sharp cut-off
PrPC TRFRET = inhibitors of human cell surface prion protein PrPC, primary screen, cell-based, TR-FRET | AID 720596, 2013 | inhibition, % at 13.8 µM | Major prion protein (Homo sapiens), P04156 | 370,000 compounds, 0.43% hits | TR-FRET read-out; in the data active = inhibition above about 24%; also: 0% = median of the test wells and 100% = reference compound wells
GDH-TPI counter = GDH-TPI coupling enzyme inhibitors, primary screen, artefact control for M. tuberculosis FBA inhibitor project, biochemical, absorbance, full deck; 360,000 compounds, 1.2% hits; inhibition, % at 4.8 µM; GDH-TPI coupled enzyme counterscreen, NADH absorbance; in the data active = inhibition above about 30%;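 also: 0% = DMSO wells and 100% = wells lacking the enzyme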
SARS 3CLpro inh = SARS-CoV 3CLpro protease inhibitors, primary screen, biochemical, quenched FRET. 290,000 compounds, 0.14% hits. recombinant SARS-CoV 3CLpro, quenched FRET peptide cleavage. inhibition, % at 6 µM; in the data active = inhibition above about 12%
* marks the source's active call; other numbers are inactive results; i = inactive; x = no result shown; + = active, no number. An excerpt weighted towards active compounds, which were near 3.9% of everything screened.

SMILES	Mtb FBA inh	BH1578 lux ind	PrPC TRFRET	GDH-TPI counter	SARS 3CLpro inh
CC1=C(O)C(=O)C(C2=C(O)C(=O)C(C)=C(O)C2=O)=C(O)C1=O	4.3	-0.3	0.0	49.0*	x
Cc1ccsc1C(=O)N1CCc2ccccc2C1	4.1	-0.1	3.4	1.7	-0.7
O=Cc1ccc(N2CCCC2)c(F)c1	1.2	i	10.9	18.6	3.6
CSc1ccc(/C=N/NC(=O)c2cc(O)cc(O)c2)cc1	1.8	-0.4	-4.1	48.9*	4.6
CC(C)c1ccccc1NC(=O)COC(=O)c1cccnc1	-0.8	-4.5	2.0	-0.8	-2.7
N=c1c(C(=O)NC2CCCC2)cc2c(=O)n3ccccc3nc2n1CCCN1CCOCC1	157.9*	-0.2	-23.3	10.1	-1.6
CCOc1ccc(S(=O)(=O)N2CCN(C(=O)C3CCC3)CC2)cc1	0.1	-5.7	2.8	-9.3	x
CC(=O)Nn1cc2c(c1-c1ccccc1)c(=O)n(C)c(=O)n2C	4.2	i	-1.5	-11.2	-0.3
COc1cc(C(=O)NN=Cc2ccc(N(C)C)cc2)cc(OC)c1OC	-2.0	i	8.8	42.5*	x
COc1cc2ccc(C(C)=NNC(N)=S)cc2cc1OC	-1.1	i	1.2	42.5*	x
CCOC(=O)C(/C=C(\C#N)C(=O)OCC)=C(/N)N1CCN(c2c(C)cccc2C)CC1	4.5	i	-4.9	50.2*	-0.5
CN(C)c1nc(N)c([N+](=O)[O-])c(NCCO)n1	-1.9	-0.2	3.3	50.6*	-1.1
Nc1nc(Nc2ccccc2)nc(NCc2ccccc2)c1[N+](=O)[O-]	-3.6	i	-4.6	17.7	6.9
Cc1c(C(=O)N2CCCCC2)sc(NC(=O)c2ccco2)c1C#N	-2.3	x	-1.3	40.1*	-3.8
O=C(NCCN1CCOCC1)c1c(O)nc2ccccn2c1=O	11.8	-0.3	-2.3	21.6	0.2
CCOC(=O)c1cnc2nc(Cc3ccccc3)[nH]n2c1=O	6.7	i	1.9	0.0	-5.2
COc1ccc(/C=N/N=C2/NC(=O)C(CC(=O)O)S2)cc1OS(=O)(=O)c1ccccc1 (stereo unspecified)	-4.7	-1.0	0.7	27.9	-1.5
C=CCn1c(O)c(N=Nc2ccccc2C)c2ccccc21	x	x	-6.4	x	-1.8
Cc1ccc(C2=N/C(=C\N3CCCCC3)C(=O)O2)cc1	-1.9	i	-1.1	62.1*	0.0
O=C(CN1C(=O)c2ccccc2S1(=O)=O)c1ccc(O)c(O)c1	0.1	i	-2.8	58.6*	3.8
CCN1C(=O)/C(=C/C=C2/Sc3ccccc3N2CCO)SC1=S	-5.6	236.1*	-1.4	14.6	3.3
CCn1c(CNC(=O)C2CCCCC2)cc2ccccc21	1.1	i	9.2	2.9	8.0
O=C(O)CC(NC(=O)C1c2ccccc2Oc2ccccc21)c1ccc(OC2CCCC2)cc1 (stereo unspecified)	2.9	i	13.7	1.3	6.0
O=C(NCCS(=O)(=O)N1CCCCC1)c1ccc2c(c1)OCO2	0.6	-1.4	6.6	-3.6	x
COc1cc(CNC[C@H]2O[C@@H](n3ccc(N)nc3=O)[C@H](O)[C@@H]2O)ccc1OCc1cccc(Cl)c1	6.6	-0.5	-7.4	5.2	x
SMILES	Mtb FBA inh	BH1578 lux ind	PrPC TRFRET	GDH-TPI counter	SARS 3CLpro inh
Cc1c(C(=O)N/N=C/c2ccc(O)cc2)sc(=S)n1C	-3.3	-0.1	-8.5	43.0*	0.5
COc1ccc(CNC(=O)c2cnc3scc(C)n3c2=O)cc1	11.6	-0.3	4.8	29.1	5.5
CC1(C)OC(=O)C(=NNc2ccccc2C(=O)O)C(=O)O1	-4.2	-0.3	-13.2	49.4*	0.1
Cc1ccc(C(=O)Nc2nc3ccc(S(C)(=O)=O)cc3s2)o1	3.3	i	-1.4	52.3*	0.1
COc1ccccc1/C=N/NC(=O)c1[nH]c(C)c(C(=O)N/N=C/c2ccccc2OC)c1C	-2.2	-0.7	5.6	53.7*	-1.2
Cc1cc(C(=O)N/N=C/c2c(C)[nH]c3ccccc23)n[nH]1	-0.6	i	-5.3	55.9*	-4.8
COc1ccc(/C=N/NC(N)=S)cc1OC(=O)c1cccc2ccccc12	1.0	-1.6	16.5	33.5*	-3.3
Cc1ccc(/C=N/Nc2nncc(-c3ccccc3)n2)o1	-3.1	-0.2	-15.4	44.2*	2.8
O=C1NC[C@@H](CCCCN2C[C@H](Cc3ccc(O)cc3)N(CC3CCCCC3)C(=O)C2=O)N(CC2CCCCC2)C1=O	x	x	4.6	x	x
CCOC(=O)CSc1nc2c(sc(=S)n2Cc2ccco2)c(=O)n1-c1ccccc1	-2.4	-0.4	6.2	32.9*	5.5
CCOC(=O)/C(=N/Nc1ccc(C)cc1)S(=O)(=O)c1ccc(Cl)cc1	2.0	i	6.4	11.7	5.9
C=CCn1c(O)c(/C=N/N2CCCCC2c2cccnc2)c(=O)[nH]c1=S (stereo unspecified)	-1.6	-0.3	-1.3	31.0*	-4.6
COc1cc(/C=C/C(=O)OCC(=O)N2CCc3ccccc3C2)ccc1O	2.9	-1.5	-1.2	56.7*	-3.6
CC(=O)c1ccc(NC(=S)NC(=O)/C=C/c2ccco2)cc1	-2.4	i	-5.4	51.4*	2.9
O=C(NCc1ccncc1)[C@@H]1CCCN1C(=O)[C@H]1CCCN1C(=O)c1c(F)cccc1F	x	x	-3.8	x	x
Cc1ccc(N(CC(=O)NCCc2ccccc2)C(=O)CCC(=O)Nc2cc(C)ccn2)cc1	1.6	-0.2	1.3	-7.8	1.8
N#C/C(=C\c1ccc(F)cc1)C(=O)Nc1ccccn1	24.5	i	1.9	12.0	2.6
COc1ccc(-n2c(NC(=O)c3ccc(Br)o3)c(C#N)c3nc4ccccc4nc32)cc1	x	x	x	x	-7.4
CCCCOC(=O)/C(=C/C=C/c1ccccc1)NC(=O)c1ccccc1	-0.6	i	4.7	25.2	7.2
O=C(O)c1ccc(N/N=C/c2ccc(OC(=O)c3ccccc3Cl)cc2)cc1	-0.8	i	-0.9	40.7*	2.8
Fc1cc2nc(-c3ccncc3)[nH]c2cc1F	127.2*	-0.1	-6.1	0.6	-1.1
COc1ccc(-c2cn3cc(C)ccc3n2)cc1OC	160.8*	-0.3	5.0	15.9	-2.0
COC(=O)c1nccnc1N	145.5*	0.1	-0.3	-1.7	x
CCNc1nc(C)cc(COC)c1C#N	126.8*	i	-8.1	19.2	-1.9
